Screening data (PubChem BioAssay)
TGFb SMAD3 inh = inhibitors of TGF-b signaling; HepG2 CAGA-GFP TGF-b/SMAD3 reporter, GFP fluorescence, 18 h; TGF-beta stimulated, 500 pg/mL final; Potency, µM (highest dose often 46.1 µM), inactives show top-dose activity, negative = inhibition, most hits filed as inhibitors; 410,000 tested, 1.2% active; AID 588855; also: % is scaled to controls: 0 for no effect and ±100 for the full control effect; nearly all actives have a fitted effect of over 65% in size
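HEPG2 CAGA-GFP cells (1000/well, DMEM with 1% FBS) were pre-incubated 2 h at 37 degrees C, given compound by pin tool, then stimulated with TGF-beta at 500 pg/mL final for 18 h before per-cell GFP fluorescence imaging.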
ATXN2 expr inh = reduces ATXN2 reporter expression in HEK-293 cells. HEK-293 ATXN2-luciferase reporter, luminescence, 24 h. Potency, µM (highest dose often 57 µM), inactives show top-dose activity change, negative = inhibition, actives largely listed as inhibitors. 360,000 tested, 0.72% active; also: % is scaled to controls: 0 for no effect and ±100 for the full control effect; nearly all actives have a fitted effect of over 55% in size
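qHTS (up to 57 uM final) was run with 24 h compound exposure of reporter cells at 37 °C. Each well was multiplexed: SteadyGlo luminescence measured ATXN2-luciferase expression after a fluorogenic Gly-Phe-AFC viability readout (25 uM final).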
HepG2 tox = kills HepG2 cells in TGF-b inhibitor counter-screen. AID 588856. 410,000 tested, 0.76% active. HepG2 CAGA-GFP viability, ATP luminescence, 18 h. Potency, µM (top dose mostly 46.1 µM), inactives show at the top dose activity change, negative = cytotoxicity, most hits filed as cytotoxic
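HepG2 CAGA-GFP cells (1000/well, DMEM with 1% FBS) received compound, then TGF-beta at 500 pg/mL final, and were incubated 18 hours at 37 degrees C. Viability was read by CellTiter-Glo luminescence. Media-only wells were set as complete cell-killing and DMSO as no toxicity.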
S2 tox = reduces viability in counter-screen for ATXN expression inhibitors | 400,000 tested, 0.49% active | Potency, µM (doses to about 56.7 µM), hits mostly cytotoxic | S2 cells (HEK-293 line with an ATXN2-luciferase reporter) viability, CellTiter-Fluor protease fluorescence, 24 h; also: nearly all actives have a fitted effect of over 40% in size
* = called active by the depositor; i = inactive; ? = inconclusive; nt = not tested or not shown; ! = a repeat was not active; [ ] = dose if it differs, or a comment. A selection: hits, their analogues and other compounds. The true share with any hit is near 2.3%. Calls follow the shape of the dose curve; as a rule, active = well fitted curve in the direction sought with a large enough effect; inconclusive = small, poorly fitted or top-dose-only effect, or another doubt; inactive = no such curve, though single readings can be large; an effect the other way counts as inactive or inconclusive. Potency is read from the fitted curve at half-maximal effect.

SMILES | TGFb SMAD3 inh | ATXN2 expr inh | HepG2 tox | S2 tox
C[C@H]1CCC/C=C/C2C[C@H](O)CC2[C@H](O)/C=C/C(=O)O1 (stereo partly drawn) | 0.1µM* | ? | -27% | ?
CN1/C(=C\C=C2C(=O)NC(=O)NC2=O)C(C)(C)c2ccccc21 | 100% | -30% | -3% | ?
CCCN(CCC)C(=O)Cc1c(-c2ccc(Cl)cc2)nc2ccc(Cl)cn12 | nt | -1% | nt | ?
CC(=O)OC1CC(OC2C(O)CC(OC3C(O)CC(OC4CCC5(C)C(CCC6C5CC(O)C5(C)C(C7=CC(=O)OC7)CCC65O)C4)OC3C)OC2C)OC(C)C1OC1OC(CO)C(O)C(O)C1O (stereo not drawn) | 1.4µM* | 0.32µM* | -47% | ?
Cc1ccc(N2C(=O)NC(=O)/C(=C\C=C\c3ccco3)C2=O)cc1 | ? | 10µM* | -50% | 7.9µM*
Nc1ncnc2c1ncn2[C@@H]1O[C@H](COP(=O)(O)CP(=O)(O)O)[C@@H](O)[C@H]1O | 2% | 0% | -32% | i
O=C(Nc1ccc2nc(SCC(=O)N3CCOCC3)sc2c1)c1ccc(Cl)cc1 | ? | nt | -24% | nt
CCOC(=O)c1c(-n2c(C)cc(/C=C3\C(=O)NC(=O)N(C)C3=O)c2C)sc2c1CCCC2 | -10% | -23% | -14% | i
O=C1NC(=O)C(=Cc2ccc(-c3ccc(Cl)cc3)o2)C(=O)N1 | ? | ? | -29% | 28µM*
Clc1ccc(COC(Cn2ccnc2)c2ccc(Cl)cc2Cl)cc1 (stereo not drawn) | ? | 35µM*! | -95% | ?
CC[C@@H]1[C@@H](C)O[C@@](O)([C@@H](C)[C@H](O)[C@H](C)[C@H]2OC(=O)C=CC=C[C@@H](C)[C@@H]([C@@H](C)[C@@H](O)[C@H](C)[C@@]3(O)C[C@H](O[C@H]4C[C@H](O)[C@H](O)[C@H](C)O4)[C@H](CC)[C@@H](C)O3)OC(=O)C=CC=C[C@@H]2C)C[C@H]1O[C@H]1C[C@H](O)[C@H](O)[C@H](C)O1 | nt | 0.97µM* | nt | nt
CCOC(=O)[C@]12Cc3cc(OC)ccc3[C@H]1N(CC(=O)OC)C(=O)c1cc(OC)ccc12 | nt | 20µM* | nt | 13µM*
CN1CC=C(/C=C/c2ccc(-c3ccccc3)cc2)CC1 | ? | nt | 11µM* | ?
CC1OC(O[C@H]2C[C@@H](O)[C@]3(CO)[C@H]4[C@H](O)C[C@]5(C)[C@@H](C6=CC(=O)OC6)CC[C@]5(O)[C@@H]4CC[C@]3(O)C2)C(O)C(O)C1O (stereo partly drawn) | 0.56µM* | nt | -51% | nt
O=c1[nH]c2cc(Cl)ccc2n1C1CCNCC1 | nt | 1% | nt | i
CN1CC[C@@]2(C)c3cc(O)ccc3N(C)C2O1 (stereo partly drawn) | -21% | -11% | -21% | i
CC12CCC(O)CC1CCC1C2CCC2(C)C(C3=CC(=O)OC3)C(O)CC12O (stereo not drawn) | 10µM* | ? | -64% | ?
COc1cc2cc(c1Cl)N(C)C(=O)C[C@H](OC(=O)C(C)C)[C@]1(C)O[C@H]1[C@H](C)[C@@H]1C[C@@](O)(NC(=O)O1)[C@H](OC)C=CC=C(C)C2 | nt | -28% | nt | nt
CC1CCN(C(CC(=O)c2ccccc2)C(=O)c2ccccc2)CC1 (stereo not drawn) | ? | ? | 22µM* | i
CC(C)(C)n1nnnc1C(CCc1ccccc1)N1CCC(n2c(=O)[nH]c3ccccc32)CC1 (stereo not drawn) | ? | ? | 0% | ?
COC[C@@H](NC(C)=O)C(=O)NCc1ccccc1 | nt | -1% | nt | i
CCN(CC)C(=O)c1ccc(C2=CC3(CCNCC3)Oc3cccc(O)c32)cc1 | nt | -4% | nt | nt
CCCCCSc1cc(OC)c(CCN)cc1OC | ? | -13% | -101% | ?
CSCCC(c1nnnn1C1CCCC1)N1CCC(n2c(=O)[nH]c3ccccc32)CC1 (stereo not drawn) | 1% | -9% | 10% | i
C[C@]12C=CC(=O)C=C1CC[C@@H]1C2=CC[C@]2(C)[C@@H](C(=O)CN3CCN(c4cc(N5CCCC5)nc(N5CCCC5)n4)CC3)CC[C@@H]12 | 2% | -22% | 25µM* | ?
